PubChem BioAssay (Tox21)
Values without a mark were called inactive. Inconclusive results are not listed. Where a call stands in place of a potency, no number is given. The source made the active and inactive calls. Calls come from the whole dose curve; as a rule, active = well fitted curve in the direction sought with a large enough effect in the repeat runs; inconclusive = weak or mixed curves; inactive = no such curve, though single readings can be large; an effect the other way counts as inactive or inconclusive.

Experiments:
[1] = Human pregnane X receptor (PXR) small molecule agonists, qHTS cell viability counter screen (AID 1346977); note: nearly all actives have a fitted effect of over 50% in size
Method in brief: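 PXR-Luc HepG2 cells in medium with 5% charcoal-stripped FBS were pre-incubated 5hr, then exposed to compounds for 24hr at 37C. Viability was read in the same wells by CellTiter-Fluor fluorescence, reagent added after 23hr with a 1hr incubation.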

[2] = Caspase-3/7 induction in HepG2 cells by small molecules, qHTS assay (AID 1346978); note: nearly all actives have a fitted effect of over 15% in size
Method in brief: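 Wild-type HepG2 cells (2,000/well) were settled 5 h at 37 C, 5% CO2, then exposed to compounds in DMSO for 17 h. Caspase-3/7 activity was read by luminescence 30 min after adding Caspase-Glo 3/7 reagent at room temperature.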

[3] = Caspase-3/7 induction in CHO-K1 cells by small molecules, qHTS cell viability counter screen (AID 1346979); note: nearly all actives have a fitted effect of over 35% in size
Method in brief: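 Wild-type CHO-K1 cells were seeded at 1,500 per well, rested 5hr at 37 C, then exposed to compounds in DMSO. After 16hr, CellTiter-Fluor reagent was added and fluorescence read 1hr later as the viability measure.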

[4] = Caspase-3/7 induction in HepG2 cells by small molecules, qHTS cell viability counter screen (AID 1346981); note: series mostly up to about 92 µM; nearly all actives have a fitted effect of over 30% in size
Method in brief: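 Counter screen for cytotoxicity: HepG2 exposed 16 hr to compounds, then CellTiter-Fluor viability signal (fluorescence, 1 hr reagent incubation).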

[5] = molecular target: Nuclear receptor subfamily 1 group I member 2 (Homo sapiens) (UniProt O75469); assay: Human pregnane X receptor (PXR) small molecule agonists, qHTS assay (AID 1346982); note: nearly all actives have a fitted effect of over 35% in size
Method in brief: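 Luminescence (ONE-Glo, 30 min RT) after 24 hr compound exposure of PXR-Luc HepG2 cells; cells rested 5 hr post-plating in 5% charcoal-stripped FBS medium.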

[6] = molecular target: Nuclear receptor subfamily 1 group I member 2 (Rattus norvegicus) (UniProt Q9R1A7); assay: Rat pregnane X receptor (rPXR) activation by small molecules, qHTS assay (AID 1346983); conditions: rPXR luciferase reporter cells, One-Glo luminescence, 24 h; max activation: active compounds read high; note: nearly all actives have a fitted effect of over 20% in size
Method in brief: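 Cell-based rPXR luciferase reporter assay, 2,000 cells per well, rested 5hr at 37 C before compound addition in DMSO, then 24 hr at 37 C. One-Glo reagent was added and luminescence read after 30 min at room temperature.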

[7] = molecular target: Nuclear receptor subfamily 1 group I member 2 (Homo sapiens) (UniProt O75469); assay: CYP3A4 induction through human pregnane X receptor (PXR) by small molecules, qHTS assay (AID 1346984); note: nearly all actives have a fitted effect of over 40% in size
Method in brief: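 DPX-2 reporter cells; 24h cpd, 37C; Luciferin-IPA 3uM final x3h; One-Glo 30 min RT; lumi read.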

[8] = molecular target: Nuclear receptor subfamily 1 group I member 2 (Homo sapiens) (UniProt O75469); assay: Human pregnane X receptor (PXR) activation by small molecules, qHTS assay (AID 1346985); note: nearly all actives have a fitted effect of over 40% in size
Method in brief: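 DPX-2 cells (HepG2 co-transfected with a PXR response element and a CYP3A4-promoter luciferase construct) were seeded at 2,000 per well, rested 5 hr at 37C, then exposed to DMSO-dissolved compounds for 24 hr. Activation was read as luciferase luminescence.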

[9] = molecular target: Cytochrome P450 2D6 (Homo sapiens) (UniProt P10635); assay: Cytochrome P450 Family 2 Subfamily D Member 6 (CYP2D6) small molecule antagonists: luciferase reporter qHTS assay (AID 1671196); note: series mostly up to about 120 µM; nearly all actives have a fitted effect of over 50% in size
Method in brief: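 Inhibition of CYP2D6 was gauged by loss of luminescence, since light produced tracks the luciferin generated from a proluciferin substrate. A 10 min room-temperature preincubation preceded 1 h NADPH-supported turnover.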

[10] = molecular target: Cytochrome P450 2C19 (Homo sapiens) (UniProt P33261); assay: Cytochrome P450 Family 2 Subfamily C Member 19 (CYP2C19) small molecule antagonists: luciferase reporter qHTS assay (AID 1671197); note: nearly all actives have a fitted effect of over 65% in size; note: potency is the fitted concentration of half-maximal effect
Method in brief: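 Compounds were tested on CYP2C19 activity via proluciferin conversion to luciferin. The 37C, 1 h reaction followed NADPH addition; detection reagent stopped it.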

[11] = molecular target: Cytochrome P450 2C9 (Homo sapiens) (UniProt P11712); assay: Cytochrome P450 Family 2 Subfamily C Member 9 (CYP2C9) small molecule antagonists: luciferase reporter qHTS assay (AID 1671198); note: series mostly up to about 120 µM; nearly all actives have a fitted effect of over 50% in size
Method in brief: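 CYP2C9 activity was measured with a P450-Glo proluciferin substrate. Enzyme–substrate mix was held with compound for 10 min at room temperature, then NADPH regeneration solution was added for 1 h at 37C. Luciferin product was read as luminescence.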

[12] = molecular target: Cytochrome P450 1A2 (Homo sapiens) (UniProt P05177); assay: Cytochrome P450 Family 1 Subfamily A Member 2 (CYP1A2) small molecule antagonists: luciferase reporter qHTS assay (AID 1671199); note: nearly all actives have a fitted effect of over 50% in size; note: potency is the fitted concentration of half-maximal effect
Method in brief: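 Signal from luciferin formed by CYP1A2 from a proluciferin substrate is read as luminescence, expressed in relative luminescence units. Compounds sit with enzyme 10 min, NADPH-driven reaction runs 1 h, all at room temperature.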

[13] = molecular target: Voltage-gated inwardly rectifying potassium channel KCNH2 (Homo sapiens) (UniProt Q12809); assay: Human Ether-a-go-go-Related Gene (hERG) channel small molecule antagonists: fluorescence cell-based qHTS assay (AID 1671200)
Method in brief: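 U2OS cells expressing the channel were plated at 1000 cells/well, incubated overnight at 37 C, then loaded with FluxOR II thallium-sensitive dye for 1 h at room temperature in the dark, with a further 10 min at room temperature before stimulation.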

[14] = molecular target: Cytochrome P450 3A4 (Homo sapiens) (UniProt P08684); assay: Cytochrome P450 Family 3 Subfamily A Member 4 (CYP3A4) small molecule antagonists: luciferase reporter qHTS assay (AID 1671201)
Method in brief: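 P450-Glo CYP3A4 system with proluciferin substrate; compounds preincubated 10 min RT with enzyme-substrate mix, then NADPH regeneration added for 1 h RT. Detection reagent 20 min, luminescence read as relative luminescence units.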

[15] = Caspase-3/7 induction in CHO-K1 cells by small molecules, qHTS assay (AID 1346980); note: nearly all actives have a fitted effect of over 15% in size
Method in brief: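 Wild-type cells were seeded at 1,500 per well and settled 5 hr at 37 C, 5% CO2, then exposed to DMSO-dissolved compounds for 17 hr. Caspase-Glo 3/7 reagent was added, and luminescence was read after 30min at room temperature.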

Sequence of Nuclear receptor subfamily 1 group I member 2 (Homo sapiens) (O75469 whole entry, looked up): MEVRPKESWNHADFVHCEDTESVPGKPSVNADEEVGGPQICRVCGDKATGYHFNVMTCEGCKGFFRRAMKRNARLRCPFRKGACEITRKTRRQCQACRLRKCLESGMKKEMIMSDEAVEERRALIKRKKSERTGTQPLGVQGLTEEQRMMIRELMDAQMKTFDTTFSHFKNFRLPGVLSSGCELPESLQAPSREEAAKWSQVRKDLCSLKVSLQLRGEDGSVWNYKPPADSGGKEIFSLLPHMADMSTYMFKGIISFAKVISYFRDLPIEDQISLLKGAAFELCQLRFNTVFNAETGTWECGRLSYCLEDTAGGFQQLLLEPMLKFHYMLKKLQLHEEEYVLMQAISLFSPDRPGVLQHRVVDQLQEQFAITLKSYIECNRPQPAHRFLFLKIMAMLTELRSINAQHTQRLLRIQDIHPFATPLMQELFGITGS
Sequence of Cytochrome P450 2C19 (Homo sapiens) (P33261 whole entry, looked up): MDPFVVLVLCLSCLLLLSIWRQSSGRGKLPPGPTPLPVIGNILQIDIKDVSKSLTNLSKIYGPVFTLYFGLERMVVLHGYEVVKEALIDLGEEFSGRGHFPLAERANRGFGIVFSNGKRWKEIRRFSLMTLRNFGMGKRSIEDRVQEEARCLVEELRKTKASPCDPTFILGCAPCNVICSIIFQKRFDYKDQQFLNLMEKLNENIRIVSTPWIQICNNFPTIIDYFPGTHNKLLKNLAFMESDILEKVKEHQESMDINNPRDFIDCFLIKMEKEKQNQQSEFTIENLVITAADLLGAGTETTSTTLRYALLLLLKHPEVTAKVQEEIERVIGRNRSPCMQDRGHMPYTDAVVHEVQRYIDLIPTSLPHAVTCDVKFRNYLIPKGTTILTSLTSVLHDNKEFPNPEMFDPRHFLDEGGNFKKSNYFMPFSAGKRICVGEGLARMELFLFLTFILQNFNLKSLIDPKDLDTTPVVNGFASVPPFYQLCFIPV
Sequence of Cytochrome P450 3A4 (Homo sapiens) (P08684 whole entry, looked up): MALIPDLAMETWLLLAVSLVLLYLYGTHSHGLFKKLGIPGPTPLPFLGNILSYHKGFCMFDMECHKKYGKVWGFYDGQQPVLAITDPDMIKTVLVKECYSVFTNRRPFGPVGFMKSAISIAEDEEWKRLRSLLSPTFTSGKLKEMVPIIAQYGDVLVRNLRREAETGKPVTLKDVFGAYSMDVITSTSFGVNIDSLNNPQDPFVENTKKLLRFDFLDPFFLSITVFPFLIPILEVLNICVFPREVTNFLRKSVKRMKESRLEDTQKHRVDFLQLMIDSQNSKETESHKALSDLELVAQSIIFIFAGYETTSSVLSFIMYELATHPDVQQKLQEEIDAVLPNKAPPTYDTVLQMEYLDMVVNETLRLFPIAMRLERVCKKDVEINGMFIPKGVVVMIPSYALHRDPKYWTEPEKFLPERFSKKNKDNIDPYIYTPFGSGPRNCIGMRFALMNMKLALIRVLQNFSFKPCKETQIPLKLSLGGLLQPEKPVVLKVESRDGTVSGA
Sequence of Cytochrome P450 1A2 (Homo sapiens) (P05177 whole entry, looked up): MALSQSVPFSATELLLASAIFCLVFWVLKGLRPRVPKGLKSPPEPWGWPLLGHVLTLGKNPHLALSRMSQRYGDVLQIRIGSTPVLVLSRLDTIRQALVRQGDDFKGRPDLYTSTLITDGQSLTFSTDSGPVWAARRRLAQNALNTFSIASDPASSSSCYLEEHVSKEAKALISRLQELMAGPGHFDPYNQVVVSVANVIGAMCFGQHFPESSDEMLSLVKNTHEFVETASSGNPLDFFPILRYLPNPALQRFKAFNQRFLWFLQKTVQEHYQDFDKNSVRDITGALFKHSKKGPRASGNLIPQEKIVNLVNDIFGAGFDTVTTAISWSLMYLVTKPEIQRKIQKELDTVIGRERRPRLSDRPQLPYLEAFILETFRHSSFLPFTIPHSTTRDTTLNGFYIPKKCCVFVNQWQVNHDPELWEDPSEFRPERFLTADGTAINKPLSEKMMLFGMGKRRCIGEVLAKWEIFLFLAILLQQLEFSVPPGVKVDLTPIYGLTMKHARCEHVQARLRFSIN
Sequence of Cytochrome P450 2C9 (Homo sapiens) (P11712 whole entry, looked up): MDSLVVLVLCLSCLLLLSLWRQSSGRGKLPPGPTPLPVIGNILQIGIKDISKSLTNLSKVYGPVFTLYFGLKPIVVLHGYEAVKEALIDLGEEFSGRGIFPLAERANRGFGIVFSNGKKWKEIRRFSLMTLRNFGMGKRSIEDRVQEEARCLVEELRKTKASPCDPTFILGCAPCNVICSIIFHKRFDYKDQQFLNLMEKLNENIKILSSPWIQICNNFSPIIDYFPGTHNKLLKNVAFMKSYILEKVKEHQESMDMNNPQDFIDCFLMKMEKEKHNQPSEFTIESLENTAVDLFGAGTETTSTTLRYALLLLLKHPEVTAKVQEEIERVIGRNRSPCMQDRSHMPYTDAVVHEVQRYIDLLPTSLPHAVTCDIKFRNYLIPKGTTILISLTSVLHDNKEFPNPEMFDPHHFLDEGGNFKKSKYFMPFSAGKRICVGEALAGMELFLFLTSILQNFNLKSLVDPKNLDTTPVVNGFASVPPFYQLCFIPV
Sequence of Cytochrome P450 2D6 (Homo sapiens) (P10635 whole entry, looked up): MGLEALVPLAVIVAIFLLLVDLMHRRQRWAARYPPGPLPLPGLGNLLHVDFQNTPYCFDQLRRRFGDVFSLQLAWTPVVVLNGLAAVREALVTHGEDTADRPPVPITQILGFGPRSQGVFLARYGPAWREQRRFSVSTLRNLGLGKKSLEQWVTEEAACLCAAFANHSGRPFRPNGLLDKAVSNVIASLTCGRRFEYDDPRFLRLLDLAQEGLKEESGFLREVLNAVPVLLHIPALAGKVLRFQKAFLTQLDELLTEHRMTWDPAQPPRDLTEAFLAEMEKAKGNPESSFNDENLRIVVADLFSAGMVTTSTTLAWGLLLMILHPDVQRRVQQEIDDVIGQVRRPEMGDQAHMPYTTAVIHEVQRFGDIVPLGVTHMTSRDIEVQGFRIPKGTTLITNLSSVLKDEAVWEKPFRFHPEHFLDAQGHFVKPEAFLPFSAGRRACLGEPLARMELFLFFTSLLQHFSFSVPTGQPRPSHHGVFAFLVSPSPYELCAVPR
Sequence of Voltage-gated inwardly rectifying potassium channel KCNH2 (Homo sapiens) (Q12809 whole entry, looked up): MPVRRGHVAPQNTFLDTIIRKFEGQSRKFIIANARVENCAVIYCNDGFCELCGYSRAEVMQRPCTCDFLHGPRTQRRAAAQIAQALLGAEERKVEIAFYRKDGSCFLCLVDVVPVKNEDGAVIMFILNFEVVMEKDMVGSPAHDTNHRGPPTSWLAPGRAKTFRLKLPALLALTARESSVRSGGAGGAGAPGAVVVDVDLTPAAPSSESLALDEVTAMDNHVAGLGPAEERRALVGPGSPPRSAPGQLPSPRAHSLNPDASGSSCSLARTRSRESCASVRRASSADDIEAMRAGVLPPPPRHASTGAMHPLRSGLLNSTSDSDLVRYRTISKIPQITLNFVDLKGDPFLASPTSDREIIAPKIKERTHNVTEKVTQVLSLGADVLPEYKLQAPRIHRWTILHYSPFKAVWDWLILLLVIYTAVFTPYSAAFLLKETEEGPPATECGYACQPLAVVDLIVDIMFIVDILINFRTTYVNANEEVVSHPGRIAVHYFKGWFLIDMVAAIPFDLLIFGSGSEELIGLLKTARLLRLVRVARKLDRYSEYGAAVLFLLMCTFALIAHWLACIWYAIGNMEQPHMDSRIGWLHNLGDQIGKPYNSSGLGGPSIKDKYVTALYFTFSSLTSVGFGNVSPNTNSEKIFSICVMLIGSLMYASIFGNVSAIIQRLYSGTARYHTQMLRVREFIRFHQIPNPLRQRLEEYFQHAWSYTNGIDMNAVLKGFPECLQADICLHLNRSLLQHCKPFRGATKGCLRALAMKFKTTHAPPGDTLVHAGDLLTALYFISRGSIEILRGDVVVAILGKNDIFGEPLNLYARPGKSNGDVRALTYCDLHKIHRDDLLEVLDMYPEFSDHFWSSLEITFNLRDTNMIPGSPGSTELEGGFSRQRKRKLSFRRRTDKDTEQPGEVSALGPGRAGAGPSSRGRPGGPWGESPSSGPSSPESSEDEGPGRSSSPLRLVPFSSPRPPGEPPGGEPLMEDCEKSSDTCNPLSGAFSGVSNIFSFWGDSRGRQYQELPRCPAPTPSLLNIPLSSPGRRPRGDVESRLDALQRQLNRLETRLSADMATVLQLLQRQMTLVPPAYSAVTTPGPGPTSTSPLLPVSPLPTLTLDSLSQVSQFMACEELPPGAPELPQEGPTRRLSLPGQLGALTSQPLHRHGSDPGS
Sequence of Nuclear receptor subfamily 1 group I member 2 (Rattus norvegicus) (Q9R1A7 whole entry, looked up): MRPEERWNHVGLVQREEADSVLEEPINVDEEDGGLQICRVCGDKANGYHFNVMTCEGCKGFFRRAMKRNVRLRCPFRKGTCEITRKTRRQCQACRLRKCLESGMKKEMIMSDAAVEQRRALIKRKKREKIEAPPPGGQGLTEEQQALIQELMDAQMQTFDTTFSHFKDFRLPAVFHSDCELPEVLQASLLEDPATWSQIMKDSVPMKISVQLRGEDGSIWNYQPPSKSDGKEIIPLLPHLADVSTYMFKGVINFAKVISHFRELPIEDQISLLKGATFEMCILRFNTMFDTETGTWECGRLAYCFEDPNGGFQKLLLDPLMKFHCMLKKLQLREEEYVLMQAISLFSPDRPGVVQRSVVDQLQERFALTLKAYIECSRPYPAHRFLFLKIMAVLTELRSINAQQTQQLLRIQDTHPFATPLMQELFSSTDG

SMILES | Potency [1] | Potency [2] | Potency [3] | Potency [4] | Potency [5] | max activation [6] | Potency [7] | Potency [8] | Potency [9] | Potency [10] | Potency [11] | Potency [12] | Potency [13] | Potency [14] | outcome [15]
CCn1cc(C(=O)O)c(=O)c2cc(F)c(N3CCNCC3)nc21 | inactive | inactive | inactive | inactive | inactive | -1.42% | inactive | inactive | inactive | inactive | inactive | inactive | inactive | inactive | 
CCCOC(=O)c1ccc(N)cc1 | inactive | inactive |  | inactive | inactive | 14.2% | inactive | inactive |  | 24.5 µM (active) |  | 6.45 µM (active) | inactive |  | inactive
OCCSc1ccccc1 | inactive | inactive |  | inactive | inactive |  |  |  | inactive | inactive | inactive | 39.9 µM (active) | inactive | inactive | inactive
CCCCCCCC/C=C\CCCCCCCC(=O)OC | inactive | inactive | inactive |  | inactive |  |  |  |  | inactive | inactive | 31.8 µM (active) | inactive | inactive | inactive
CC(C)C(=O)O | inactive | inactive | inactive | inactive | inactive |  |  |  | inactive | inactive | inactive | inactive | inactive | inactive | 
CC(=O)N(c1onc(C)c1C)S(=O)(=O)c1ccc(N)cc1 | inactive | inactive | inactive |  | inactive |  |  |  |  | inactive | inactive | inactive | inactive |  | 
